# Data as given in PubChem BioAssay.
# Calls of active or inactive are those of the source. Unless noted, how the calls were made is not given here.
# Assays:
# [1] = HepG2 liver cancer cell viability effects, profiling panel, resazurin fluorescence, 24 h, PK04 Diversity Set (AID 1172); conditions: higher = more signal; further: test concentration not given here
# [2] = basal S. cerevisiae growth modulation, no modifier, primary screen, OD600, strain BY4716, 24 h, basal condition (AID 1173); conditions: OD600, 24 h, higher = more signal, called active from +8 up or from −8 down
# [3] = MM1S myeloma cell viability, profiling panel, resazurin fluorescence, basal, 24 h, PK04 Diversity Set (AID 1174); conditions: higher = more signal, called active from +8 up or from −8 down;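 further: MM1S multiple myeloma cell line; test concentration not given here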
# [4] = molecular target: Dihydroorotate dehydrogenase (quinone), mitochondrial (Plasmodium falciparum (isolate 3D7)) (UniProt Q08210); assay: PfDHODH enzyme inhibitors, primary screen, biochemical, C-terminal His tag, absorbance 600 nm (AID 1175); conditions: DCIP absorbance 600 nm, higher = more signal, called active from +8 up or from −8 down;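 further: recombinant parasite enzyme with a five histidine tag at its C terminus; test concentration not given here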
# [5] = P. aeruginosa biofilm formation inhibitors, primary screen, strain PAO1, LB-PBS medium, absorbance 600 nm (AID 1176); further: test concentration not given here; conditions: P. aeruginosa PAO1 growth/biofilm, A600, 12 h; higher = more signal
# [6] = S. cerevisiae RM11-1a growth modifiers, primary screen, strain RM11-1a, OD600, basal, 24 h (AID 1177); conditions: OD600, 24 h, higher = more signal, called active from +8 up or from −8 down;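 further: cultures grown under basal conditions with no added stressor; test concentration not given here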
# [7] = E. coli acrAB mutant growth effects, primary screen, E. coli filamentation inducers, strain DRC39, OD650, 24 h (AID 1178); conditions: higher = more signal, called active from +8 up or from −8 down;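 further: growth measured as culture turbidity by optical density at 650 nm; test concentration not given here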
# [8] = E. coli acrAB mutant growth effects, primary screen, E. coli filamentation inducers, strain DRC39, OD650, 48 h (AID 1179);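 further: screen aims at cell division blockers that make cells filament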; conditions: E. coli DRC39 delta-acrAB growth, higher = more signal, called active from +8 up or from −8 down
# [9] = RPMI8226 myeloma cell viability, profiling panel, resazurin fluorescence, basal, 24 h, PK04 Diversity Set (AID 1180); conditions: higher = more signal;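 further: RPMI8826 multiple myeloma cell line at 5000 cells per well; test concentration not given here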
# [10] = molecular target: E3 ubiquitin-protein ligase XIAP (Homo sapiens) (UniProt P98170); assay: XIAP binders, primary screen, biophysical, small-molecule microarray, fluorescence 635 nm (AID 1181); conditions: small-molecule microarray binding, higher = more signal;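 further: score merges 667 nm emission and signal to noise over triplicate slides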
# E3 ubiquitin-protein ligase XIAP (Homo sapiens), sequence (P98170 whole entry, looked up): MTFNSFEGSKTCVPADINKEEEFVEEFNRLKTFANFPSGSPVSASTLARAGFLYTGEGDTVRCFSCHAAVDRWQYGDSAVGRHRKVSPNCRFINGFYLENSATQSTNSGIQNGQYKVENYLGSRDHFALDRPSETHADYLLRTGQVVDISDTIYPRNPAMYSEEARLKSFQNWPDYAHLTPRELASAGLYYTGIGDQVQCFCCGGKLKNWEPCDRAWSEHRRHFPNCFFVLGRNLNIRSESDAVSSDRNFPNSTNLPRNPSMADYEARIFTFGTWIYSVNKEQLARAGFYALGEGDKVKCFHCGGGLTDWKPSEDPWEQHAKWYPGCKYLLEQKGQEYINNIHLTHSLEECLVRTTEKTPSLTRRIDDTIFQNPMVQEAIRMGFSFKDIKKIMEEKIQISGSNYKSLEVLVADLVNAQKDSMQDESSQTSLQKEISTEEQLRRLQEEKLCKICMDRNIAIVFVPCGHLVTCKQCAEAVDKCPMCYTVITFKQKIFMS
# Dihydroorotate dehydrogenase (quinone), mitochondrial (Plasmodium falciparum (isolate 3D7)), sequence (Q08210 whole entry, looked up): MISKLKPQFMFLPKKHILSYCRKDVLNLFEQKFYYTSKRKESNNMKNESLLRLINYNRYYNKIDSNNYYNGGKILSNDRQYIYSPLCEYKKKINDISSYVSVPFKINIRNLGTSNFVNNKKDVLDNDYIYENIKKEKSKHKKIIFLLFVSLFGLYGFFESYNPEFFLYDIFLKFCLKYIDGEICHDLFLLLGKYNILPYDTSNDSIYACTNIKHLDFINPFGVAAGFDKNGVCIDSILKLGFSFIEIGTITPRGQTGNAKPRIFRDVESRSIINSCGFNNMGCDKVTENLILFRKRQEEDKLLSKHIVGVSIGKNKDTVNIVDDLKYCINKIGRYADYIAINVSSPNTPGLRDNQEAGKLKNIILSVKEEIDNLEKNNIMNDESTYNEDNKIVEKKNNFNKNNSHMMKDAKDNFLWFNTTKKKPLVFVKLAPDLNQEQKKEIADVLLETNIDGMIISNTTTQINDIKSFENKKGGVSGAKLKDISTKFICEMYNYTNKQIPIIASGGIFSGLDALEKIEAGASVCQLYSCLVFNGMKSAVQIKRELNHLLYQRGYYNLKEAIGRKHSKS
SMILES,z-score [1],z-score [2],z-score [3],composite z-score [4],z-score [5],z-score [6],z-score [7],z-score [8],z-score [9],composite z-score [10]
Cc1ccc(F)cc1S(=O)(=O)N[C@@H]1CCN(Cc2ccc3[nH]ccc3c2)C1,-1.14,-2.59 (inactive),-0.946 (inactive),-0.203 (inactive),-0.189 (inactive),-0.773 (inactive),-1.37 (inactive),-4.18 (inactive),-0.73,-0.144
COCCOC(=O)N1C(=O)[C@@]2(c3cc(C#CCCO)ccc31)[C@H](c1ccc(O)cc1)N1[C@H](c3ccccc3)[C@H](c3ccccc3)OC(=O)[C@H]1[C@@H]2C(=O)N1CCc2cc(OC)c(OC)cc2C1,0.458,0.537 (inactive),0.202 (inactive),-1.1 (inactive),0.318 (inactive),1.26 (inactive),0.886 (inactive),0.821 (inactive),1.26,-0.0272
O=C(NCCO)C1=C[C@H](Oc2ccccc2I)[C@@H](O)[C@H](NCc2ccc(F)cc2)C1,-1.47,-2.04 (inactive),-0.206 (inactive),-0.287 (inactive),0.367 (inactive),0.423 (inactive),-0.802 (inactive),-1.44 (inactive),-0.264,0.181
COCCCN1C(=O)[C@@]2(Cc3ccccc31)c1ccccc1C(=O)N(Cc1ccccc1OC)[C@H]2c1ccc(CO)cc1,-0.525,-0.0955 (inactive),-0.309 (inactive),-3.75 (inactive),0.292 (inactive),-0.724 (inactive),0.487 (inactive),-0.128 (inactive),-0.0935,-0.0622
CC1CC/C=C\[C@H]2OC34C=CCN(c5ccc(Cl)cc5)C(=O)[C@H]3N(CCCO)C(=O)[C@]4(C)C2C(=O)O1 (stereo not given in full),-1.08,1.44 (inactive),-0.198 (inactive),1.44 (inactive),-0.897 (inactive),0.941 (inactive),-0.699 (inactive),-0.801 (inactive),-0.208,-0.151
COC(=O)[C@@]1(Cc2ccc(OC)cc2)[C@H]2c3cc(C(=O)N4CCCC4)n(CCc4ccc(OC)c(Br)c4)c3C[C@H]2CN1C(=O)c1ccccc1,-0.142,0.775 (inactive),-0.354 (inactive),-0.844 (inactive),0.0539 (inactive),-0.101 (inactive),-0.236 (inactive),-0.351 (inactive),0.282,0.312
COCCOC(=O)N1C(=O)[C@@]2(c3cc(C#Cc4ccc(OC)cc4)ccc31)[C@H](C(=O)Nc1nc3ccccc3s1)[C@H]1C(=O)O[C@H](c3ccccc3)[C@H](c3ccccc3)N1[C@@H]2c1ccccc1OCCO,1.17,0.86 (inactive),1.34 (inactive),-0.882 (inactive),1.89 (inactive),0.972 (inactive),0.285 (inactive),0.376 (inactive),1.85,-0.221
CCCC[C@@H]1C[C@H]1[C@@H](NC(=O)Cc1ccccc1)c1ccc(Cl)cc1,1.95,0.0658 (inactive),0.625 (inactive),-1.36 (inactive),0.33 (inactive),0.335 (inactive),-0.704 (inactive),-0.162 (inactive),-4.68,-0.0103
CC(C)CNC(=O)[C@@H]1c2ccccc2C(=O)N(Cc2ccccc2Cl)[C@H]1c1ccc(CO)cc1,0.611,-0.161 (inactive),0.552 (inactive),-0.0116 (inactive),0.0435 (inactive),-0.239 (inactive),0.219 (inactive),0.303 (inactive),0.943,0.199
COCCOC(=O)N1C(=O)[C@@]2(c3cc(C#CC4(O)CCCCCC4)ccc31)[C@H](C(=O)NC[C@H](O)c1ccccc1)[C@H]1C(=O)O[C@H](c3ccccc3)[C@H](c3ccccc3)N1[C@@H]2c1ccc(O)cc1,0.982,-0.598 (inactive),0.483 (inactive),-0.122 (inactive),-0.108 (inactive),0.759 (inactive),0.0468 (inactive),0.321 (inactive),-0.0629,-0.131
COC(=O)C1=CC(CCCO)=CC(C2CC2)N(Cc2cccc(OC(F)(F)F)c2)C=C1C(=O)OC (stereo not given),0.588,-1.76 (inactive),0.348 (inactive),-6.2 (inactive),0.034 (inactive),0.0808 (inactive),1.01 (inactive),1.1 (inactive),0.693,-0.22
CCCCC(=C=CC[C@@H](O)c1cccc(OCCO)c1)C[C@@H](O)COCc1ccccc1,0.161,-2.28 (inactive),-0.164 (inactive),-2.23 (inactive),0.212 (inactive),-2.76 (inactive),0.812 (inactive),0.577 (inactive),0.528,-0.0561
C/C=C/CN(C(=O)C#Cc1ccccc1)[C@H](CO[Si](C)(C)C(C)(C)C)c1ccccc1,0.704,-0.161 (inactive),1.79 (inactive),-3.11 (inactive),-0.966 (inactive),-0.36 (inactive),2 (inactive),0.846 (inactive),3.51,-0.193
C=C(/C(=C/C[C@@H](OC(C)=O)c1ccccc1OCCO)c1cc(C(=O)OC)ccc1OC)C(C)C,0.862,-1.18 (inactive),-0.296 (inactive),-1.22 (inactive),0.0478 (inactive),0.508 (inactive),1.62 (inactive),1.04 (inactive),0.676,-0.323
Cc1ccc(S[C@]2(C(=O)NCC(F)(F)F)CC(=O)N(C3CCCCC3)[C@@H]2c2ccc(CO)cc2)cc1,-0.473,-0.0396 (inactive),0.273 (inactive),-1.41 (inactive),0.0309 (inactive),0.309 (inactive),0.457 (inactive),1.01 (inactive),0.149,-0.155
C=C(COC)/C(=C/C[C@@H](OC(C)=O)c1ccccc1OCCO)c1cc(C(=O)OC)ccc1OC,-0.0418,0.487 (inactive),-0.705 (inactive),-0.069 (inactive),0.543 (inactive),0.759 (inactive),0.013 (inactive),-0.199 (inactive),-0.316,-0.0279
C=C(COC)/C(=C/C[C@H](OC(=O)c1ccncc1)c1ccc(OCCO)cc1)c1cc(C(=O)OC)ccc1OC,0.672,0.194 (inactive),-0.163 (inactive),-1.46 (inactive),-0.505 (inactive),-0.402 (inactive),-0.0988 (inactive),0.33 (inactive),-0.316,0.177
C=CC(CO)NC(=O)OCC1c2ccccc2-c2ccccc21 (stereo not given),0.072,-1.46 (inactive),0.358 (inactive),-1.28 (inactive),0.0117 (inactive),-0.917 (inactive),-0.712 (inactive),-0.616 (inactive),0.388,-0.125
C=CCC(OC(C)=O)[C@@H]1[C@@H](N(Cc2ccc(-c3cccc(C(F)(F)F)c3)o2)C(=O)c2cccc3ccccc23)c2cc(OCCCO)ccc2N1C(=O)c1ccc2ccccc2n1 (stereo not given in full),-0.892,-0.606 (inactive),-0.864 (inactive),0.995 (inactive),-0.51 (inactive),0.356 (inactive),0.249 (inactive),-0.195 (inactive),-0.804,-0.227
CN(C)CCCNC(=O)[C@@H]1c2ccccc2C(=O)N(C2Cc3ccccc3C2)[C@H]1c1ccc(CO)cc1,-0.785,-0.944 (inactive),0.0257 (inactive),-0.487 (inactive),0.444 (inactive),-0.632 (inactive),0.615 (inactive),0.597 (inactive),0.461,0.0345
CCOC(=O)C1=CC[C@@H](c2ccccc2Cl)N(S(=O)(=O)c2ccc(C)cc2)[C@H]1c1cccc(OC)c1,-0.18,1.46 (inactive),-0.703 (inactive),0.0463 (inactive),0.34 (inactive),0.822 (inactive),-0.484 (inactive),-0.679 (inactive),-1.53,-0.114
CC(C)C[C@@H]1NC(=O)[C@H]2C[C@@H](C(=O)NCCCCCCNC(=O)CS)[C@@H](c3ccc(O)cc3)N2C1=O,0.102,0.153 (inactive),0.0815 (inactive),0.31 (inactive),0.932 (inactive),0.088 (inactive),0.236 (inactive),-0.0073 (inactive),-0.596,0.101
C=CCOC(=O)[C@H]1[C@@H]2C(=O)O[C@@H](c3ccccc3)[C@@H](c3ccccc3)N2[C@@H](c2ccc(OCCOC(=O)[C@@H]3C[C@@H]4C(=O)N[C@@H](CC(C)C)C(=O)N4[C@@H]3c3ccc(O)cc3)cc2)[C@]12C(=O)Nc1ccc(I)cc12,-1.11,0.637 (inactive),-0.0917 (inactive),-1.41 (inactive),2.94 (inactive),-0.628 (inactive),0.214 (inactive),1.3 (inactive),0.518,-0.0232
COC(=O)C1(CC(C)C)C=C2C(=C(C(C)C)C(=O)C2C)CN1 (stereo not given),-0.947,1.46 (inactive),-1.56 (inactive),-1.18 (inactive),0.399 (inactive),0.271 (inactive),-0.592 (inactive),-0.113 (inactive),-1.97,0.732
COc1ccc(CC[C@H](O)c2cccc(OCC(=O)OC(C)(C)C)c2)cc1,0.657,-4.45 (inactive),-0.25 (inactive),-1.82 (inactive),0.475 (inactive),0.69 (inactive),0.791 (inactive),0.573 (inactive),-0.204,-0.121
